Our source for the growth values is PubChem BioAssay (NCI).

Values joined by “and” are separate entries in the source; they are usually repeats but may differ in a detail not shown here. Identical values can stand only once. The panel holds about 83,000 compounds, 20% with a hit somewhere; the sample as a whole holds those more often.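 The endpoint reported here, percent growth, reads 100 for growth as untreated, 0 for no net growth and -100 for all cells dead.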 Active and inactive are the calls of the source. Rule for the calls: active = growth percent below 10; inactive = the rest. Where a SMILES comes first, the peptide text is derived from it. [ ]: non-standard residue; d: D form. ξ: configuration not given here. ξV = CC(C)C(N)C(=O)O

Holding throughout (experiment): NCI-60 one-dose screen, 48 h (100 = growth as untreated, 0 = no growth, -100 = all killed)
The test system of one assay is SR leukemia. As to conditions: 10 µM unless noted.
The subject of another assay is RPMI-8226 leukemia. The following applies: 10 µM.
The subject of the next assay is OVCAR-8 ovarian. As to conditions: 10 µM.
The subject of the next assay is OVCAR-5 ovarian. The following applies: 10 µM.
In another assay the test system is OVCAR-4 ovarian. As to conditions: 10 µM.
Another assay has as its system SK-OV-3 ovarian. The following applies: 10 µM.
A further assay relates to IGROV1 ovarian. As to conditions: 10 µM.
The next assay deals with HS 578T breast. The following applies: 10 µM.
The subject of another assay is NCI/ADR-RES ovarian. The following applies: 10 µM.
The test system of the next assay is OVCAR-3 ovarian. The following applies: 10 µM.

Consider `NC1=C(Cl)C(=O)c2ccccc2C1=O`, for which the growth was 46.4% (inactive) in the assay with SR leukemia; 55.7% (inactive) in the assay on RPMI-8226 leukemia; 74.4% (inactive) with OVCAR-8 ovarian; 111% (inactive) in the assay with OVCAR-5 ovarian; 72.3% (inactive) in the assay on OVCAR-4 ovarian; 108% (inactive) in the assay on SK-OV-3 ovarian. The growth in the assay on IGROV1 ovarian was 67.7% (inactive); with HS 578T breast, 14.5% (inactive); in the assay on NCI/ADR-RES ovarian it was 80.4% (inactive).

With `CCCCCCCCCCSC(=N)N`, the growth in the assay on SR leukemia is -25% (active); in the assay on RPMI-8226 leukemia it was -11% (active); with OVCAR-8 ovarian, 61.5% (inactive); in the assay with OVCAR-5 ovarian, 77.4% (inactive); in the assay with OVCAR-4 ovarian it was 76.7% (inactive); in the assay with SK-OV-3 ovarian, 77.5% (inactive). Also, the growth with IGROV1 ovarian was 46.1% (inactive); in the assay with OVCAR-3 ovarian it was 67% (inactive); in the assay with HS 578T breast, 81.1% (inactive); in the assay on NCI/ADR-RES ovarian, 69.3% (inactive).

Regarding `CCC(C)(C)c1cc(O)c(C(C)(C)CC)cc1O`, the growth with SR leukemia is 45.1% (inactive); in the assay on RPMI-8226 leukemia it was 22.3% (inactive); with OVCAR-8 ovarian, 65.9% (inactive); with OVCAR-5 ovarian, 49.2% (inactive); with OVCAR-4 ovarian, 28% (inactive); in the assay on SK-OV-3 ovarian, 57.2% (inactive). Also, the growth in the assay with IGROV1 ovarian was 64.8% (inactive); in the assay with HS 578T breast, 31.9% (inactive); with NCI/ADR-RES ovarian, 39.2% (inactive).

On to `NNc1ccc2ccccc2c1`, for which the growth is 82.3% (inactive) and 94.9% (inactive) in the assay with SR leukemia; 92.8% (inactive) and 97.2% (inactive) with RPMI-8226 leukemia; 97.8% (inactive) and 96.2% (inactive) with OVCAR-8 ovarian; 92.3% (inactive) and 93% (inactive) with OVCAR-5 ovarian; 89.9% (inactive) and 88.2% (inactive) in the assay on OVCAR-4 ovarian; 76.3% (inactive) and 91.1% (inactive) with SK-OV-3 ovarian. The growth in the assay on IGROV1 ovarian is 83% (inactive) and 103% (inactive); in the assay with HS 578T breast, 96.1% (inactive) and 98.9% (inactive); in the assay on NCI/ADR-RES ovarian, 97.1% (inactive) and 101% (inactive).

For `Cc1cc(O)c(C(C)C)cc1Cl`, the growth was 103% (inactive) in the assay with SR leukemia; 110% (inactive) in the assay on RPMI-8226 leukemia; 104% (inactive) in the assay on OVCAR-8 ovarian; 105% (inactive) in the assay on OVCAR-5 ovarian; 109% (inactive) with OVCAR-4 ovarian; 101% (inactive) in the assay on SK-OV-3 ovarian. The growth in the assay with IGROV1 ovarian is 112% (inactive); in the assay on OVCAR-3 ovarian, 103% (inactive); in the assay with HS 578T breast, 99.5% (inactive); in the assay with NCI/ADR-RES ovarian, 112% (inactive).

Regarding `CC1=CC(C)=Nc2ccc(Cl)cc2N1`, the growth was 91.1% (inactive) in the assay on SR leukemia; 102% (inactive) with RPMI-8226 leukemia; 102% (inactive) with OVCAR-8 ovarian; 112% (inactive) with OVCAR-5 ovarian; 110% (inactive) in the assay on OVCAR-4 ovarian; 98.7% (inactive) in the assay with SK-OV-3 ovarian. Besides, the growth in the assay with IGROV1 ovarian is 103% (inactive); with HS 578T breast, 104% (inactive); in the assay with NCI/ADR-RES ovarian, 102% (inactive).

Regarding `CC(C)C(NC(=O)CN)C(=O)O` (stereo unspecified) (H-Gly-[ξV]-OH), the growth was 57% (inactive) in the assay on SR leukemia; 109% (inactive) and 107% (inactive) in the assay with RPMI-8226 leukemia; 101% (inactive) and 110% (inactive) with OVCAR-8 ovarian; 103% (inactive) and 99.9% (inactive) with OVCAR-5 ovarian; 105% (inactive) and 102% (inactive) in the assay on OVCAR-4 ovarian; 106% (inactive) and 101% (inactive) with SK-OV-3 ovarian. For the same molecule, the growth was 109% (inactive) and 108% (inactive) with IGROV1 ovarian; 112% (inactive) in the assay with OVCAR-3 ovarian; 111% (inactive) and 91.9% (inactive) in the assay with HS 578T breast; 105% (inactive) and 111% (inactive) in the assay on NCI/ADR-RES ovarian.

For the molecule `O=C(C(=Cc1ccccc1)C(=O)c1ccccc1)c1ccccc1`, the growth is 6.35% (active) and 108% (inactive) with SR leukemia; -2.63% (active) and 85.2% (inactive) with RPMI-8226 leukemia; 47.8% (inactive) and 87% (inactive) with OVCAR-8 ovarian; 91.7% (inactive) and 84.7% (inactive) in the assay on OVCAR-5 ovarian; 73.6% (inactive) and 84.7% (inactive) in the assay on OVCAR-4 ovarian; 99.5% (inactive) and 106% (inactive) in the assay on SK-OV-3 ovarian. Also, the growth is 75.1% (inactive) and 117% (inactive) in the assay on IGROV1 ovarian; 65.2% (inactive) and 94.3% (inactive) in the assay on HS 578T breast; 54.3% (inactive) and 84.3% (inactive) in the assay on NCI/ADR-RES ovarian.

Regarding `O=C1NC(=O)c2cc([N+](=O)[O-])ccc21`, the growth was 95.3% (inactive) in the assay with SR leukemia; 71.2% (inactive) in the assay on RPMI-8226 leukemia; 94.4% (inactive) with OVCAR-8 ovarian; 101% (inactive) in the assay with OVCAR-5 ovarian; 117% (inactive) with OVCAR-4 ovarian; 105% (inactive) with SK-OV-3 ovarian. Also, the growth in the assay with IGROV1 ovarian was 103% (inactive); in the assay with HS 578T breast it was 127% (inactive); in the assay with NCI/ADR-RES ovarian, 113% (inactive).

Turning to `Oc1ccc(N=Nc2ccccn2)c(O)c1`, the growth with SR leukemia is 10.6% (inactive); with RPMI-8226 leukemia, 21.2% (inactive); in the assay on OVCAR-8 ovarian it was 18.5% (inactive); in the assay with OVCAR-5 ovarian, 53.8% (inactive); in the assay with OVCAR-4 ovarian, 29.8% (inactive); in the assay on SK-OV-3 ovarian, 25.5% (inactive). Besides, the results for the growth in the assay on IGROV1 ovarian, in the assay on HS 578T breast and with NCI/ADR-RES ovarian were 19.9% (inactive), 65.1% (inactive) and 14.7% (inactive), respectively.

On to `Cc1cc(NS(=O)(=O)c2ccc(N=Nc3cc(N=Nc4ccc(S(=O)(=O)Nc5cc(C)nc(C)n5)cc4)c4c(NC(=O)C(Cl)Cl)cccc4c3OC(=O)C(Cl)Cl)cc2)nc(C)n1` (tested in a mixture with another compound), for which the growth in the assay with SR leukemia is 103% (inactive) and 69% (inactive); with RPMI-8226 leukemia, 114% (inactive) and 101% (inactive); in the assay with OVCAR-8 ovarian it was 94.8% (inactive) and 91.7% (inactive); in the assay on OVCAR-5 ovarian it was 122% (inactive); in the assay with OVCAR-4 ovarian, 101% (inactive) and 94.3% (inactive); in the assay on SK-OV-3 ovarian it was 103% (inactive) and 105% (inactive). Also, the growth in the assay with IGROV1 ovarian was 104% (inactive); in the assay on HS 578T breast, 111% (inactive) and 128% (inactive); in the assay on NCI/ADR-RES ovarian, 107% (inactive) and 104% (inactive).

As for `CCCC1CCC(=C2C(=O)CCC2=O)O1` (stereo unspecified), the growth in the assay with SR leukemia is 96.5% (inactive) and 78.2% (inactive); in the assay on RPMI-8226 leukemia it was 119% (inactive) and 113% (inactive); with OVCAR-8 ovarian it was 112% (inactive); with OVCAR-5 ovarian, 96.8% (inactive) and 97% (inactive); with OVCAR-4 ovarian, 98.2% (inactive); in the assay with SK-OV-3 ovarian, 104% (inactive) and 110% (inactive). Moreover, the growth is 121% (inactive) with IGROV1 ovarian; 109% (inactive) and 97.8% (inactive) in the assay on HS 578T breast; 108% (inactive) and 106% (inactive) with NCI/ADR-RES ovarian.
